In PubChem BioAssay (EPA / NIEHS):
Results filed as inconclusive are left out. Activity calls are given as the source filed them. How the source made its calls, unless noted: active means hit-call score of the fitted dose curve at least 0.9, where 1 is the maximum; inactive means score below 0.9.

Legend:
[1] = read-out: Monokine induced gamma interferon (MIG), CXCL9 (gene 4283); assay: BSK_SAg_MIG: BioMAP Diversity Plus: SAg Assay for Monokine induced gamma interferon (MIG) Biomarker Activity (AID 2283092); details: primary human HUVEC with PBMC; actives raise or lower the signal
In short: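 HUVEC plus human PBMC co-culture, chemicals dosed and MIG (CXCL9) quantified by ELISA at 24 h. Bidirectional curve fitting against DMSO as negative control and baseline, so both gain and loss of signal count as activity.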

[2] = BSK_SAg_PBMCCytotoxicity: PBMC Cytotoxicity Assessment in the BioMAP Diversity Plus: SAg Assay (AID 2283093); details: primary human HUVEC with PBMC;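 further: PBMC viability measured as Alamar Blue reduction fluorescence at 546/580 nm; fitted both ways against DMSO so a hit may be loss or gain of signal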;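 on AC50: PBMC superantigen activated with SEB plus TSST-1 one hour after compound addition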
In short: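 Human umbilical vein endothelial cells co-cultured with PBMC; PBMC (75,000/well) pre-treated with compound 1 h, then activated with SEB and TSST-1 (20 ng/mL final each) for 90 h. Alamar Blue added 6 h, fluorescence 546/580 nm; bidirectional fit versus DMSO.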

[3] = read-out: Interleukin-8 (IL8), CXCL8 (gene 3576); assay: BSK_SAg_IL8: BioMAP Diversity Plus: SAg Assay for Interleukin-8 (IL8) Biomarker Activity (AID 2283094); details: primary human HUVEC with PBMC; actives raise or lower the signal
In short: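 Human umbilical vein endothelial cells co-cultured with peripheral blood mononuclear cells; IL-8 measured by ELISA 24 h after chemical dosing. Bidirectional concentration-response fitting used DMSO as negative control and activity baseline.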

[4] = BSK_SAg_Proliferation: Cell Proliferation Assessment in the BioMAP Diversity Plus: SAg Assay (AID 2283095); details: primary human HUVEC with PBMC;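 further: relative cell number as total protein by SRB absorbance in sub-confluent culture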
In short: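 Human umbilical vein endothelial cells co-cultured with peripheral blood mononuclear cells; total protein measured by sulforhodamine B staining (0.1% SRB after 10% TCA fixation), absorbance at 560 nm, at 96 h. Bidirectional fit against DMSO baseline.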

[5] = BSK_SAg_SRB: Viability Assessment in the BioMAP Diversity Plus: SAg Assay (AID 2283096); details: primary human HUVEC with PBMC;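 further: cells read one day after compound addition; hits may be either gain or loss of signal compared with DMSO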
In short: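 Endothelial/PBMC primary human co-culture; compound 24 h; fix 10% TCA, stain 0.1% SRB, A560; protein content as cytotoxicity proxy; bidirectional curve fit, DMSO = baseline.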

[6] = biological target: Cytochrome P450 3A4 (Homo sapiens) (UniProt P08684); assay: NVS_ADME_hCYP3A4: NovaScreen (NVS) CYP450-related Enzyme Activity (ADME) Assay for human CYP3A4 (AID 2283110; active means hit-call score of the fitted dose curve at least 0.9, where 1 is the maximum)
In short: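 Cell-free assay using insect-cell-expressed human CYP3A4 with a fluorogenic substrate; fluorescence intensity was read 0.33 hour after dosing. Loss of signal relative to acetonitrile vehicle indicated inhibition. Primary single-concentration screen at 10 uM, in duplicate, then concentration series.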

[7] = biological target: Cytochrome P450 2C19 (Homo sapiens) (UniProt P33261); assay: NVS_ADME_hCYP2C19: NovaScreen (NVS) CYP450-related Enzyme Activity (ADME) Assay for human CYP2C19 (AID 2283113; active means hit-call score of the fitted dose curve at least 0.9, where 1 is the maximum;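 on AC50: potency for inhibition seen as loss of fluorescent signal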)
In short: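 Cell-free recombinant human CYP2C19 from insect cells, fluorescent substrate; activity read by fluorescence intensity 1 h after dosing. Primary screen in duplicate at 10 uM; actives retested in concentration series. Signal loss versus acetonitrile negative control.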

[8] = biological target: human Caspase 5 (CASP5), CASP5 (gene 838) (UniProt P51878); assay: NVS_ENZ_hCASP5: NovaScreen (NVS) Enzymatic Assay for human Caspase 5 (CASP5) (AID 2283137; active means hit-call score of the fitted dose curve at least 0.9, where 1 is the maximum)
In short: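 Recombinant E. coli-expressed human caspase 5 in a cell-free enzyme assay; fluorescence intensity read 2 hours after chemical dosing. Single-concentration duplicate screen at 25 uM, then concentration-response up to 50 uM for hits; DMSO negative control.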

[9] = biological target: human Dual Specificity Protein Phosphatase 3 (DUSP3), DUSP3 (gene 1845) (UniProt P51452); assay: NVS_ENZ_hDUSP3: NovaScreen (NVS) Enzymatic Assay for human Dual Specificity Protein Phosphatase 3 (DUSP3) (AID 2283152; active means hit-call score of the fitted dose curve at least 0.9, where 1 is the maximum;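 further: phosphatase activity of recombinant human DUSP3 on a fluorogenic substrate without cells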)
In short: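 Cell-free assay with recombinant human DUSP3 and fluorogenic substrate, read by fluorescence intensity. Primary screen ran duplicate at 25 uM; actives followed up in concentration series; loss of signal versus DMSO scored.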

[10] = biological target: human Esterase Plasma (ES), BCHE (gene 590) (UniProt P06276); assay: NVS_ENZ_hES: NovaScreen (NVS) Enzymatic Assay for human Esterase Plasma (ES) (AID 2283157; active means hit-call score of the fitted dose curve at least 0.9, where 1 is the maximum)
In short: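 Cell-free enzyme assay using esterase extracted from human plasma; colorimetric absorbance read 0.25 hour after dosing. Single-concentration duplicate screen at 25 uM, then concentration-response up to 50 uM; loss of signal scored against DMSO baseline.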

[11] = biological target: human Phosphoinositide 3-kinase alpha (PI3Ka), PIK3CA (gene 5290) (UniProt P42336); assay: NVS_ENZ_hPI3Ka: NovaScreen (NVS) Enzymatic Assay for human Phosphoinositide 3-kinase alpha (PI3Ka) (AID 2283196; active means hit-call score of the fitted dose curve at least 0.9, where 1 is the maximum)
In short: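 Recombinant human PI3Kα with fluorescent substrate, 1 h, product separated by electrophoretic mobility shift; 25 uM duplicate screen, hits (e.g., 30% inhibition) retested singly up to 50 uM; loss of signal vs DMSO.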

[12] = biological target: human Beta-secretase (BACE), BACE1 (gene 23621) (UniProt P56817); assay: NVS_ENZ_hBACE: NovaScreen (NVS) Enzymatic Assay for human Beta-secretase (BACE) (AID 2283140; active means hit-call score of the fitted dose curve at least 0.9, where 1 is the maximum;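 further: hits are inhibitors that reduce fluorescent substrate signal versus DMSO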)
In short: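 Cell-free fluorescence-intensity assay of recombinant BACE1 expressed in SF9 cells, read 1 hour after dosing. Loss of signal indicates reduced protease activity, fitted relative to DMSO negative control. Primary screen at 25 uM in duplicate; actives followed in concentration series.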

[13] = biological target: human Matrix Metalloproteinase-9 (MMP9), MMP9 (gene 4318) (UniProt P14780); assay: NVS_ENZ_hMMP9: NovaScreen (NVS) Enzymatic Assay for human Matrix Metalloproteinase-9 (MMP9) (AID 2283190; active means hit-call score of the fitted dose curve at least 0.9, where 1 is the maximum;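 further: cell-free recombinant MMP9 protease activity read by fluorescent substrate signal; active means inhibition seen as loss of fluorescence signal versus DMSO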)
In short: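 Cell-free recombinant MMP9 enzyme activity measured by fluorescence intensity 1 h after dosing. Primary screen in duplicate at 25 uM, actives followed in concentration series; loss of signal relative to DMSO.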

[14] = biological target: human Phosphodiesterase 10 (PDE10), PDE10A (gene 10846) (UniProt Q9Y233); assay: NVS_ENZ_hPDE10: NovaScreen (NVS) Enzymatic Assay for human Phosphodiesterase 10 (PDE10) (AID 2283195; active means hit-call score of the fitted dose curve at least 0.9, where 1 is the maximum)
In short: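 Fluorescence/mobility-shift readout of PDE10A enzyme activity, taken 1 h post-dosing. Primary screen in duplicate at 25 uM; actives (e.g. ≥30% inhibition) retested as singleton concentration-response, top concentration 50 uM.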

[15] = biological target: human Ephrin type-A Receptor 1 (EphA1), EPHA1 (gene 2041) (UniProt P21709); assay: NVS_ENZ_hEphA1: NovaScreen (NVS) Enzymatic Assay for human Ephrin type-A Receptor 1 (EphA1) (AID 2283158; active means hit-call score of the fitted dose curve at least 0.9, where 1 is the maximum;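 further: activity is signal loss versus DMSO meaning EphA1 kinase inhibition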)
In short: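 Cell-free kinase activity with recombinant protein, 1 hour after dosing; product separated by electrophoretic mobility shift, fluorescence read. Primary screen at 25 uM in duplicate; hits run as concentration-response up to 50 uM, relative to DMSO.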

[16] = biological target: human CYP19A1, CYP19A1 (gene 1588) (UniProt P11511); assay: NVS_ADME_hCYP19A1: NovaScreen (NVS) CYP450-related Enzyme Activity (ADME) Assay for human CYP19A1 (AID 2283098; active means hit-call score of the fitted dose curve at least 0.9, where 1 is the maximum;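 further: potency for inhibitors seen as loss of fluorescent enzyme signal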)
In short: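 Cell-free enzyme assay with recombinant protein and a specific fluorogenic substrate, read by fluorescence intensity 0.5 h after dosing. Primary screen ran in duplicate at 10 uM; actives were retested in concentration series. Loss of signal versus acetonitrile baseline.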

[17] = biological target: human CYP2D6, CYP2D6 (gene 1565) (UniProt P10635); assay: NVS_ADME_hCYP2D6: NovaScreen (NVS) CYP450-related Enzyme Activity (ADME) Assay for human CYP2D6 (AID 2283107; active means hit-call score of the fitted dose curve at least 0.9, where 1 is the maximum)
In short: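 Cell-free assay using recombinant human CYP2D6 expressed in insect cells, with a fluorogenic substrate read after 1 h. Primary screen in duplicate at 10 uM; actives followed up in concentration series. Loss of signal fitted relative to acetonitrile.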

[18] = biological target: human CYP2C9, CYP2C9 (gene 1559) (UniProt P11712); assay: NVS_ADME_hCYP2C9: NovaScreen (NVS) CYP450-related Enzyme Activity (ADME) Assay for human CYP2C9 (AID 2283108; active means hit-call score of the fitted dose curve at least 0.9, where 1 is the maximum)
In short: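 Cell-free assay of recombinant human CYP2C9 produced in Sf9 cells, with enzyme activity read by fluorescence intensity 0.75 h after compound addition. Loss of signal versus an acetonitrile negative control indicates inhibition. Primary screen used 10 uM in duplicate; actives were retested in concentration series.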

[19] = biological target: human Vascular Endothelial Growth Factor Receptor 1 (VEGFR1), FLT1 (gene 2321) (UniProt P17948); assay: NVS_ENZ_hVEGFR1: NovaScreen (NVS) Enzymatic Assay for human Vascular Endothelial Growth Factor Receptor 1 (VEGFR1) (AID 2283226; active means hit-call score of the fitted dose curve at least 0.9, where 1 is the maximum)
In short: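 Cell-free assay of recombinant human VEGFR1 kinase with substrate, measured 1 h after dosing; fluorescence with electrophoretic mobility-shift separation of substrate and product, referenced to DMSO; primary screen at 25 uM in duplicate, actives then run in concentration series.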

Measured: AC50

human Beta-secretase (BACE), BACE1 (gene 23621), sequence (P56817 whole entry, looked up): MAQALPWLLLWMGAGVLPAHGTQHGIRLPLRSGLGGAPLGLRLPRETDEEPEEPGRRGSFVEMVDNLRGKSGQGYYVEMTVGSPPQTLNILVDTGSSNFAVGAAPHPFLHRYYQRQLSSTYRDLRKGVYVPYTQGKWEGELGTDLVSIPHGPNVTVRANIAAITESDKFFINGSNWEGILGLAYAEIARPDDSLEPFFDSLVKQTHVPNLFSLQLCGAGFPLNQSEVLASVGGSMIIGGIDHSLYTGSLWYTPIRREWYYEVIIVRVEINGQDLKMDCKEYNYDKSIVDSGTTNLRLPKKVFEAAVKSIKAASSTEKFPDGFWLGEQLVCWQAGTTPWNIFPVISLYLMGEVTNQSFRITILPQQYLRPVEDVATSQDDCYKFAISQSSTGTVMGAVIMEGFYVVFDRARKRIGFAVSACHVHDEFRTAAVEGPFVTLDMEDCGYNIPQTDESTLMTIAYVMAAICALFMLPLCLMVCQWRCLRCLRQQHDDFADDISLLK
human Phosphoinositide 3-kinase alpha (PI3Ka), PIK3CA (gene 5290), sequence (P42336 whole entry, looked up): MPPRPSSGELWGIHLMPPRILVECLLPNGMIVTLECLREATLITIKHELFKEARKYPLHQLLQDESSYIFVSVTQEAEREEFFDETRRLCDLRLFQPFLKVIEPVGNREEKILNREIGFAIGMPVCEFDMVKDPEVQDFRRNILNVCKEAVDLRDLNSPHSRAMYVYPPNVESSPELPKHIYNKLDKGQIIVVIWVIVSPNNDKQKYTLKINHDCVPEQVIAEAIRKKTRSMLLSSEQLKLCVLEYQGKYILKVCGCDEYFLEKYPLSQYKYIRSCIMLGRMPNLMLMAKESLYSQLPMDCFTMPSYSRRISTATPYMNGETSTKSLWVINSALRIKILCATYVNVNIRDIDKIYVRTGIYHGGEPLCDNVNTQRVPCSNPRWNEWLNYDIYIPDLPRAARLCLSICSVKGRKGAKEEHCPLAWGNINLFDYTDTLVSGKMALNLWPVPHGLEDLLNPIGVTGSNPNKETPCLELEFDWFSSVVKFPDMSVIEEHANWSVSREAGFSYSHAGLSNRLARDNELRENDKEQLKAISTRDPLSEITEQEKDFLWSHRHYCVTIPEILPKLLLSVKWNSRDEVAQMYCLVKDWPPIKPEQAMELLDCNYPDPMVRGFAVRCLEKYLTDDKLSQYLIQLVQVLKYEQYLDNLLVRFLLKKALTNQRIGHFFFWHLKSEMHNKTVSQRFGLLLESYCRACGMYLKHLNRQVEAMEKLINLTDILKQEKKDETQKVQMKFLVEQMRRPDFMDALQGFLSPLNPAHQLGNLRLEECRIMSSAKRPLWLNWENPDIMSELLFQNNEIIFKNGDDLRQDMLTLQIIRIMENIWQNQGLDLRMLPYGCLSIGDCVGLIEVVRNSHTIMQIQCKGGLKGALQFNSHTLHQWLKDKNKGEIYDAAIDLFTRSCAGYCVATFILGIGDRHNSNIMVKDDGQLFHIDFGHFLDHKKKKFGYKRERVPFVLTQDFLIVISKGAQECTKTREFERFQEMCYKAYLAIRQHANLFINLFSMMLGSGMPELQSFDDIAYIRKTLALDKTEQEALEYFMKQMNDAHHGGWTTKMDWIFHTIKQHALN
human Ephrin type-A Receptor 1 (EphA1), EPHA1 (gene 2041), sequence (P21709 whole entry, looked up): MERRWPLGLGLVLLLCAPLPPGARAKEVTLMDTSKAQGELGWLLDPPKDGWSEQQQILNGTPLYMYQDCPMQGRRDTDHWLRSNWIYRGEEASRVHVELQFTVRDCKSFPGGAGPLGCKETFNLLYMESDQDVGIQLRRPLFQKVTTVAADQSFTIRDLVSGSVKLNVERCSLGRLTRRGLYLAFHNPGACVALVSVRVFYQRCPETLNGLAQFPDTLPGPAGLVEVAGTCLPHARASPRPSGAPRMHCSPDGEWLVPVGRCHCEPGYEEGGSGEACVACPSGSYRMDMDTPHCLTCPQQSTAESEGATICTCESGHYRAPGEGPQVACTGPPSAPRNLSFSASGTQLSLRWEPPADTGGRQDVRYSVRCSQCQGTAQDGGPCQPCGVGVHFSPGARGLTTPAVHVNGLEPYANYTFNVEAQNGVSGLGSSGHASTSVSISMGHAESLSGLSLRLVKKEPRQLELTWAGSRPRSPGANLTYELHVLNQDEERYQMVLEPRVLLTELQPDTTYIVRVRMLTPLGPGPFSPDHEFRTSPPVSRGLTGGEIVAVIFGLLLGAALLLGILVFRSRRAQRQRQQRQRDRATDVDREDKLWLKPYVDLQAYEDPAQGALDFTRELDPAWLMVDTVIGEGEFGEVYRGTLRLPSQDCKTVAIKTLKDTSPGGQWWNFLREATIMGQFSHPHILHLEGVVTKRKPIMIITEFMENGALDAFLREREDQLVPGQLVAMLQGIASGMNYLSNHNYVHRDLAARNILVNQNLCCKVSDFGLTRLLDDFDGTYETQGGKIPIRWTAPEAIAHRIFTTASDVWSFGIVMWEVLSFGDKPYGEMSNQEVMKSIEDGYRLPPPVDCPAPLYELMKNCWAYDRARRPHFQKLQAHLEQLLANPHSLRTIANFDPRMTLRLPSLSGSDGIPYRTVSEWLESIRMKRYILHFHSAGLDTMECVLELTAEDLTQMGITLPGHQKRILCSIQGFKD
human Phosphodiesterase 10 (PDE10), PDE10A (gene 10846), sequence (Q9Y233 whole entry, looked up): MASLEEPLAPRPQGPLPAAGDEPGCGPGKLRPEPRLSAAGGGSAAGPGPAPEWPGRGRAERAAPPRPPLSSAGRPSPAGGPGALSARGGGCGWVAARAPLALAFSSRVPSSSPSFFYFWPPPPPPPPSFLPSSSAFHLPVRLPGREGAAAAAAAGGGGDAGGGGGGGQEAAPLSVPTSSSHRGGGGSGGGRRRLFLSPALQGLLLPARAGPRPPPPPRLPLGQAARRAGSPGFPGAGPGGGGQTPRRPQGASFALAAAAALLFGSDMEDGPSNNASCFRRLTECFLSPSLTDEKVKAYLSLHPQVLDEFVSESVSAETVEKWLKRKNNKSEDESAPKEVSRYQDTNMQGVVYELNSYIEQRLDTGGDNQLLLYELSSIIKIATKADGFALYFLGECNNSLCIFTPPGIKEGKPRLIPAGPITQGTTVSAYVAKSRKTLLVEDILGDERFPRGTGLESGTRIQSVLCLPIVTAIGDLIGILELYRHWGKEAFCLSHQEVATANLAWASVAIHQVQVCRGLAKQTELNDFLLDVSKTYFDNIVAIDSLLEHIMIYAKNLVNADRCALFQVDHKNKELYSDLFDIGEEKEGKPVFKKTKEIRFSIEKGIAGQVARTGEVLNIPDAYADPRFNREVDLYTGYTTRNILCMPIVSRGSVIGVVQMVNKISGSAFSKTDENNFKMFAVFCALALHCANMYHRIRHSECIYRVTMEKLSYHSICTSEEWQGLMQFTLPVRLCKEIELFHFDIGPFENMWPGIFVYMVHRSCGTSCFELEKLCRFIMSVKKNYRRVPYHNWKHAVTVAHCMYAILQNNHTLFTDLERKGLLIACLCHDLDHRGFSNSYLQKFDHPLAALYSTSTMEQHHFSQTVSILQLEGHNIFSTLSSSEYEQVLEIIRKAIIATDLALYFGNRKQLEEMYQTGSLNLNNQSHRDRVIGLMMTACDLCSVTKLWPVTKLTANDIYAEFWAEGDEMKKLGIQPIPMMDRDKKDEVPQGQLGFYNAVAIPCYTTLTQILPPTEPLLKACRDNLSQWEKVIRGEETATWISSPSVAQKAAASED
human Matrix Metalloproteinase-9 (MMP9), MMP9 (gene 4318), sequence (P14780 whole entry, looked up): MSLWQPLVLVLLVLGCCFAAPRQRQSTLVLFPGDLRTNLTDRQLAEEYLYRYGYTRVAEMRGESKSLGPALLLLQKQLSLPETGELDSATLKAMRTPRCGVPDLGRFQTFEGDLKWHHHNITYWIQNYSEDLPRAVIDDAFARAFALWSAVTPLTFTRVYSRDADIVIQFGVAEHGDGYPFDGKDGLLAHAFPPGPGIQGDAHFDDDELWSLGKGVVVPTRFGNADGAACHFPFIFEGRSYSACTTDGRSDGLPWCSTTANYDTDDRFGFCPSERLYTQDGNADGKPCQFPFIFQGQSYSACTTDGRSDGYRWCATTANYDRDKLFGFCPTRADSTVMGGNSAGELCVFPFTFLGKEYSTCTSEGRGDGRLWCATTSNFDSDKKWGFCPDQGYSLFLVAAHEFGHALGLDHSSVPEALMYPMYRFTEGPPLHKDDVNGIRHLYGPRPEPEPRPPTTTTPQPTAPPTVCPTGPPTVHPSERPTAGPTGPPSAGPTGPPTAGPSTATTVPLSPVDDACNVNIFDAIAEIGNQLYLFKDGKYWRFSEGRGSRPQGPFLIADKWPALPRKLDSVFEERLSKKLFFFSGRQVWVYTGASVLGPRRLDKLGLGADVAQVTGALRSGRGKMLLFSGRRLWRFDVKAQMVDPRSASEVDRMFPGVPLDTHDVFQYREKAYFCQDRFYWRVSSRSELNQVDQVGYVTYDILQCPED
human Dual Specificity Protein Phosphatase 3 (DUSP3), DUSP3 (gene 1845), sequence (P51452 whole entry, looked up): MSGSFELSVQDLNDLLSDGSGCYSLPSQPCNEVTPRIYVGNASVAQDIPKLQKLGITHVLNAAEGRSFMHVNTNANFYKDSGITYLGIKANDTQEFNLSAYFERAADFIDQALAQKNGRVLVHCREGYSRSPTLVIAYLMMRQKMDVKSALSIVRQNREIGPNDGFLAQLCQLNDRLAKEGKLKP
human CYP2C9, CYP2C9 (gene 1559), sequence (P11712 whole entry, looked up): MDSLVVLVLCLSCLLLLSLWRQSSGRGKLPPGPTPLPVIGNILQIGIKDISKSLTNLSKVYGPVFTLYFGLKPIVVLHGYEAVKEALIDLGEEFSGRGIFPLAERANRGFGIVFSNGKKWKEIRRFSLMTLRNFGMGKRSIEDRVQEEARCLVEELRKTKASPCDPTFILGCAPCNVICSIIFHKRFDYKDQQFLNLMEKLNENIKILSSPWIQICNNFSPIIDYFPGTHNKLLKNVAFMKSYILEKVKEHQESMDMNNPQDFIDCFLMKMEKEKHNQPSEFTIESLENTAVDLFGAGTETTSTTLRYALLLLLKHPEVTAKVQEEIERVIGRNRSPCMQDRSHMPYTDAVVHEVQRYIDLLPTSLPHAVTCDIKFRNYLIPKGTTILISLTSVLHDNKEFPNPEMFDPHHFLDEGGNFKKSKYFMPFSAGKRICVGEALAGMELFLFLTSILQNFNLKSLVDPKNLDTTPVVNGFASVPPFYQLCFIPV

O=C1OC2(c3cc(Br)c(O)c(Br)c3Oc3c2cc(Br)c(O)c3Br)c2c(Cl)c(Cl)c(Cl)c(Cl)c21
inactive: [3] | [6] | [10]
active: [1] 23.1 µM | [2] 23.5 µM | [4] 21.3 µM | [5] 18.2 µM | [7] 0.196 µM | [8] 0.552 µM | [9] 6.67 µM | [11] 1.86 µM

C=CCOC(=O)CCC1CCCCC1
inactive: [1] | [2] | [3] | [4] | [5]

Nc1cc([N+](=O)[O-])ccc1O
inactive: [1] | [2] | [3] | [4] | [5]

CC(C)(COC(=O)c1ccccc1)COC(=O)c1ccccc1
inactive: [1] | [2] | [3] | [5]
active: [4] 20 µM

c1ccc2sc(SN(C3CCCCC3)C3CCCCC3)nc2c1
inactive: [1] | [7]
active: [2] 5.28 µM | [3] 3.23 µM | [4] 11.4 µM | [5] 11.4 µM

Cc1ccc(Nc2ccc(O)c3c2C(=O)c2ccccc2C3=O)cc1
active: [12] 6.25 µM | [13] 2.18 µM
inactive: [1] | [2] | [3] | [4] | [5]

CCCCCCCCC=O
inactive: [1] | [2] | [3] | [4] | [5]

Cc1ccc2n[nH]nc2c1
inactive: [1] | [2] | [3] | [4] | [5]

O=C=NC1CCC(CC2CCC(N=C=O)CC2)CC1 (configuration not stated)
active: [2] 13.3 µM | [4] 33.5 µM | [12] 8.32 µM | [13] 2.17 µM
inactive: [1] | [3] | [5] | [14] | [11]

O=C(O)c1cn(C2CC2)c2cc(N3CCNCC3)c(F)cc2c1=O
inactive: [1] | [2] | [3] | [4] | [5]

COc1cc(C=O)ccc1OC(=O)C(C)C
inactive: [1] | [2] | [3] | [4] | [5]

N#Cc1ccc(CC(=NNC(=O)Nc2ccc(OC(F)(F)F)cc2)c2cccc(C(F)(F)F)c2)cc1
inactive: [1] | [2] | [3] | [4] | [5]

CCCCCCCCCC=O
inactive: [1] | [2] | [3] | [4] | [5]

CCCCCCCCC
active: [13] 25 µM

OC1C(O)C(O)C(O)C(O)C1O (configuration not stated)
inactive: [15] | [14]

Cc1ccc(C(C)C)cc1O
active: [16] 3.83 µM

Nc1ccc(F)c([N+](=O)[O-])c1
active: [7] 0.0662 µM
inactive: [17] | [18]

S=C(S)NCCNC(=S)S
active: [9] 0.161 µM

N#Cc1ccccc1
inactive: [12] | [11]

OCC(CO)(CO)COCC(CO)(CO)CO
active: [14] 23.1 µM
inactive: [15]

Cc1c(Cl)c(=O)oc2cc(O)ccc12
active: [14] 0.582 µM

Clc1ccc(Cl)c(Cl)c1Cl
active: [13] 6.22 µM

COc1cc2ncnc(Nc3cccc(Cl)c3)c2cc1OC
inactive: [15]
active: [14] 2.52 µM | [19] 1.27 µM

O=[N+]([O-])c1cc(C(F)(F)F)ccc1Cl
active: [14] 35 µM
inactive: [1] | [2] | [3] | [4] | [5] | [15]
